Screens from PubChem.
The list is not random: actives were taken first. Their share in the collection is about 11%.
ALDH1A1 block: inhibitors of human aldehyde dehydrogenase 1A1; Purified ALDH1A1, NADH fluorescence, propionaldehyde substrate; Potency, µM (doses to about 75.3 µM), for the others: top-dose activity, negative = inhibition, usual class: inhibitors; 220,000 compounds, 7.3% hits;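 also: potency is read from the fitted curve at half-maximal effect; plate controls were no enzyme wells and a reference inhibitor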
Target sequence (P00352 whole entry, looked up): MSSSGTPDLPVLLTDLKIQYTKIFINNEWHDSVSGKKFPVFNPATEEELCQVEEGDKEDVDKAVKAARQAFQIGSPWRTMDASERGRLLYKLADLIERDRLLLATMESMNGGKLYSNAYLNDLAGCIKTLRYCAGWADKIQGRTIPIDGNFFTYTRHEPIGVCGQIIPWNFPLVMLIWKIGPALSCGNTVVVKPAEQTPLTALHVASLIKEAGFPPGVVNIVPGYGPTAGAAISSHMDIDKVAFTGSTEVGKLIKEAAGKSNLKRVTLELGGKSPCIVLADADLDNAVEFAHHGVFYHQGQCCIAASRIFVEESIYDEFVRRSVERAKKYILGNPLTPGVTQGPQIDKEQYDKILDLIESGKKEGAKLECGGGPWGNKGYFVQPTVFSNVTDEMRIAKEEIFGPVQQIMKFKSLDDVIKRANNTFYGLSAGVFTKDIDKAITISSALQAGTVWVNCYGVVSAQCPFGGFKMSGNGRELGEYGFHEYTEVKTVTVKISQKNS
HPGD inh: HPGD (human) dehydrogenase inhibition. P15428. purified HPGD, NADH fluorescence kinetic, PGE2 substrate. Potency, µM, for the others: top-dose activity change, negative = inhibition, usual class: inhibitors. 150,000 compounds, 4.3% hits; also: potency is read from the fitted curve at half-maximal effect
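20 nM HPGD preincubated 15 min at room temperature with compound in 50 mM Tris-HCl pH 8, 0.01% Tween 20. Started with 1 mM NAD+ and 30 uM prostaglandin E2; NADH fluorescence (360/450 nm) read 5 times over 30-s intervals, last minus first.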
PNC assembly inh: perinucleolar compartment assembly inhibition; PC3M PTB-GFP, PNC prevalence imaging, 16 h; active compounds read low; activity change (PNC), negative = inhibition, % at 10 µM; 140,000 compounds, 3.1% hits; AID 2417;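 active = readout at or below -70, meaning at least 70% loss of cells showing the perinucleolar compartment, a nuclear body marking cancer cells; inconclusive = readout between -30 and a set limit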;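 also: plate controls were DMSO wells for no effect and camptothecin positive control wells for full effect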
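Read-out is percentage of cells bearing a perinucleolar compartment, from automated 20x imaging of fixed, Hoechst-stained PC3M PTB-GFP cells. Cells were seeded 4 h, then exposed 16 h to compound (23 nl of library stock) in duplicate plates.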
The depositor's hits bear a star; i = inactive; ? = inconclusive; nt = no result given; [ ] = dose if it differs, or a comment. Unless noted, calls follow the shape of the dose curve; as a rule, active = well fitted inhibition curve with a large enough effect (not every such curve was filed as active); inconclusive = small, poorly fitted or top-dose-only effect, or another doubt; inactive = no such curve, though single readings can be large or run the other way. Unless noted, % is scaled to controls: 0 for no effect and ±100 for the full control effect.

SMILES	ALDH1A1 block	HPGD inh	PNC assembly inh
Cc1ccc([N+](=O)[O-])cc1NC(=O)CN1CCCCC1	3%	-2%	-25
Cc1nn(-c2ccccc2)c(C)c1/C=N/n1c(-c2ccncc2)n[nH]c1=S	22µM*	nt	nt
O=C(NCCSCc1c(F)cccc1Cl)c1ccco1	16µM*	5µM*	-15
CCOc1ccccc1NC=C1C(=O)OC2(CCCCC2)OC1=O	0.71µM*	-4%	54
O=C1Nc2ccccc2C(O)(C(=O)NC2CC2)N1c1ccc(Cl)c(Cl)c1 (stereo not drawn)	7%	-2%	24
CCOc1ccc(NC(=O)CN2CCN(CC(=O)c3ccc(OC)c(OC)c3)CC2)cc1	7.1µM*	-11%	10
COc1ccccc1CNC(=O)CCn1c(=O)[nH]c2ccsc2c1=O	9%	-6%	-100*
COc1ccc(N(CC(=O)Nc2ccc3c(c2)OCCO3)S(=O)(=O)c2cccnc2)cc1	14µM*	-18%	?
CSc1nc(C)c2cc(C)oc2n1	-5%	-13%	24
CCOC(=O)c1c(C)n(C)c2ccc(OC)c(NC(=O)c3cccs3)c12	3%	-6%	?
COc1ccc(C(=O)COc2ccc(F)cc2)c(O)c1C	2%	nt	nt
Cc1ccc(SCCC(=O)NCCSCc2ccccc2C)cc1	?	nt	-22
Cc1ccc(C(=O)n2nc(-n3cccc3)c3c(C)cc(C)nc32)cc1	-5%	nt	nt
COc1ccc(CNC(=O)CCSCc2cccc(Cl)c2)cc1	?	-26%	7
CC(C)N(C(=O)c1ccccc1-c1ccccc1)C(C)C	0%	-6%	-29
CN(C)S(=O)(=O)c1cccc2c1C(=O)c1ccccc1C2=O	?	-10%	55
CCOC(=O)c1cnc(SCc2nc(N)nc(Nc3ccc(F)cc3)n2)nc1N	1%	-9%	?
CSc1cccc(NC(=S)N2CCCN(Cc3ccc(F)cc3)C2)c1	-14%	nt	nt
O=c1oc2ccccc2cc1-c1nc2ccccc2o1	?	?	70
Cc1cc(N2CCC(C)CC2)n2nc(C)c(-c3ccccc3)c2n1	2%	?	-16
Cc1ccc(-c2nnn(CC(=O)N(CC(=O)NCc3ccccc3)c3cccc(C)c3C)n2)o1	10µM*	25µM*	?
C[C@@H]1c2ccccc2Cn2cc3c(c21)C(=O)c1cccc(OP(=O)(O)OCc2ccccc2)c1C3=O	12%[13.5 µM]	-26%	nt
Cc1ccc(/C=N/n2c(=O)c(C(C)(C)C)nn3cnnc23)cc1	2%	-12%	-94*
COc1ccccc1CC(=O)N1CCN(c2cccc(C(F)(F)F)c2)CC1	0%	-7%	11
CC1CCN(C(=O)COc2ccccc2F)CC1	-6%	25µM*	29
SMILES	ALDH1A1 block	HPGD inh	PNC assembly inh
Cc1cc(C)cc(NC(=S)NN)c1	-16%	nt	nt
C=C1C2=CC(=O)OC(c3ccoc3)[C@]2(C)CCC1[C@]1(C)C=CC(=O)C(C)(C)C1CC(=O)OC (stereo partly drawn)	?	-4%	nt
CCCCc1noc2c1/C(=N\O)CC(c1ccccc1)C2 (stereo not drawn)	-1%	-21%	-3
O=S(=O)(/C=C/c1ccccc1)N1CCN(c2cccc(Cl)c2)CC1	-7%	-11%	31
Clc1ccccc1-c1nnc2sc(-c3ccc4c(c3)OCO4)nn12	?	?	-20
CCOC(=O)N1CCc2c(sc3nc(SC(C)C)n(N)c(=O)c23)C1	4.5µM*	nt	?
CC(C)=Cc1oc2ccc([N+](=O)[O-])cc2c1N1CC(C)OC(C)C1 (stereo not drawn)	-11%	nt	nt
COc1ccc(CN2C(=O)NC3(CCOc4ccccc43)C2=O)cc1F (stereo not drawn)	-14%	-4%	-80*
COc1ccc(-n2ncc3c(NCc4cccs4)ncnc32)cc1	?	?	16
Cc1ccc2nsnc2c1S(=O)(=O)N(Cc1ccco1)Cc1cc2cccc(C)c2[nH]c1=O	?	-15%	8
Cc1ccc(S(=O)(=O)Oc2ccc(C(c3c(C)[nH][nH]c3=O)c3c(C)[nH][nH]c3=O)cc2)cc1	?	-9%	17
Cc1cc(-c2csc(NC(=O)c3ccccc3C(F)(F)F)n2)c(C)n1Cc1ccccc1	1%	nt	11
O=C(CSCc1ccco1)Nc1cc(C(F)(F)F)ccc1N1CCOCC1	7.1µM*	28µM*	30
COc1cccc(OC)c1C(=O)NC(=S)Nc1ccc2c(c1)C(=O)N(C)C2=O	-16%	?	-7
Cc1ccc(NC(=O)CN2C(=O)N/C(=C/c3ccc(C)o3)C2=O)cc1	13µM*	?	?
CCN1C(=O)/C(=C\c2ccncc2)SC1=Nc1ccc(C)c(C)c1	?	-29%	34
NCCCCNS(=O)(=O)c1cccc2c(Cl)cccc12	-8%	-19%	nt
O=C(O)c1cc2c(cc1S(=O)(=O)O)[C@H]1[C@@H](C3[C@H]2[C@@]2(Cl)C(Cl)=C(Cl)C3(Cl)C2(Cl)Cl)[C@]2(Cl)C(Cl)=C(Cl)C1(Cl)C2(Cl)Cl (stereo partly drawn)	-11%[13.5 µM]	?	nt
CC1CCN(C(=O)c2ccc3c(Cl)c4c(nc3c2)CCCC4)CC1	4.5µM*	nt	nt
CCOc1ccc(NCC(=O)N/N=C/C=C/c2ccccc2)cc1	?	-9%	-16
CS(=O)(=O)N1CCN(c2ccccc2NC(=O)C(c2ccccc2)c2ccccc2)CC1	6.3µM*	-9%	?
O=c1[nH]c(-c2ccco2)nc2sc3c(c12)CCCC3	?	?	-116*
C(#Cc1ccc(C#CCN2CCCC2)cc1)CN1CCCC1	-12%	-12%	-90*
CCCCSC(=S)N(C)C1CCS(=O)(=O)C1 (stereo not drawn)	5%	-11%	-20
COc1cc(/C=C(\C#N)C(=O)Nc2cccnc2)ccc1OC(C)C	-9%	-16%	108
SMILES	ALDH1A1 block	HPGD inh	PNC assembly inh
COc1cccc(CC2(CO)CCN(Cc3cccn3-c3cccnc3)CC2)c1	2%	nt	nt
CCOC(=O)CSC1=C(C#N)C(c2ccc(Cl)cc2)CC(=O)N1 (stereo not drawn)	2%	1%	-14
CN(C(=O)COC(=O)/C=C/c1cn(-c2ccccc2)nc1-c1ccc2c(c1)OCCO2)C1CCS(=O)(=O)C1 (stereo not drawn)	i	nt	nt
COc1cccc(C(=O)N(Cc2ccc(N(C)C)cc2)C2CCS(=O)(=O)C2)c1 (stereo not drawn)	14µM*	-7%	-15
O=C(O)c1ccc2c(c1)-c1nc3ccccc3n1C2=O	?	?	1
COc1ccc(O)c(/C=N/n2c(-c3ccco3)csc2=Nc2cccnc2)c1	-2%	-7%	66
Cc1nn(-c2ccccc2)c2sc(C(=O)N(CC(=O)NC(C)(C)C)Cc3ccco3)cc12	25µM*	-28%	?
O=C(c1ccccc1)c1ccc(OCCn2cnc3ccccc3c2=O)cc1	?	4.5µM*	?
CC[C@@H](C)[C@@H](C(=O)N1CCNCC1)n1cc(CCC(=O)O)nn1	5%	nt	nt
COc1ccc(NC(=O)c2ccc3c(c2)C(=O)N(Cc2cccnc2)C3=O)cc1	12%	-4%	?
Cc1occc1-c1nnc(SCC(=O)NC(=O)NC(C)C)n1N	?	-9%	-15
CCC(c1nnnn1C1CCCC1)N(Cc1cccs1)Cc1cc2cc(C)ccc2[nH]c1=O (stereo not drawn)	?	-7%	?
CN(c1ccc(OCC(=O)N2CCCCC2)cc1)S(=O)(=O)c1cccs1	-6%	14µM*	-9
